From PubChem
Rows were chosen to be rich in hits. Some 0.53% of all compounds tested hit in one or more screens of this group.
Hsp90 Hop PPI: changes Hsp90-Hop TPR2A binding signal, up or down. AID 595. AlphaScreen TPR2A-His6 binding biotin-Hsp90 C-terminal peptide. hit rate 0.44% among 71,000. Potency, µM (series often up to 57 µM); active = well fitted curve in either direction with a large enough effect; inconclusive = small, poorly fitted or top-dose-only effect, or another doubt
YjeE inh: displaces an ADP probe from E. coli YjeE (TsaE). P0AF67. purified YjeE enzyme, qHTS inhibition assay. Potency, µM. hit rate 0.05% among 71,000. AID 605
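Fluorescence polarization of a BODIPY Texas Red–ADP probe (2 uM) bound to purified YjeE (10 uM) was read after 15 min room-temperature incubation with compounds. Loss of polarization marks inhibitors; ADP serves as titrated control.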
BRCT PPI red: inhibitors of human BRCA1 BRCT-phosphoprotein interaction (red fluorophore); P38398; BRCT-phosphopeptide binding, red fluorescence polarization; Potency, µM (top dose mostly 76.9 µM), most hits filed as inhibitors; hit rate 0.03% among 75,000
Target sequence (P38398 whole entry, looked up): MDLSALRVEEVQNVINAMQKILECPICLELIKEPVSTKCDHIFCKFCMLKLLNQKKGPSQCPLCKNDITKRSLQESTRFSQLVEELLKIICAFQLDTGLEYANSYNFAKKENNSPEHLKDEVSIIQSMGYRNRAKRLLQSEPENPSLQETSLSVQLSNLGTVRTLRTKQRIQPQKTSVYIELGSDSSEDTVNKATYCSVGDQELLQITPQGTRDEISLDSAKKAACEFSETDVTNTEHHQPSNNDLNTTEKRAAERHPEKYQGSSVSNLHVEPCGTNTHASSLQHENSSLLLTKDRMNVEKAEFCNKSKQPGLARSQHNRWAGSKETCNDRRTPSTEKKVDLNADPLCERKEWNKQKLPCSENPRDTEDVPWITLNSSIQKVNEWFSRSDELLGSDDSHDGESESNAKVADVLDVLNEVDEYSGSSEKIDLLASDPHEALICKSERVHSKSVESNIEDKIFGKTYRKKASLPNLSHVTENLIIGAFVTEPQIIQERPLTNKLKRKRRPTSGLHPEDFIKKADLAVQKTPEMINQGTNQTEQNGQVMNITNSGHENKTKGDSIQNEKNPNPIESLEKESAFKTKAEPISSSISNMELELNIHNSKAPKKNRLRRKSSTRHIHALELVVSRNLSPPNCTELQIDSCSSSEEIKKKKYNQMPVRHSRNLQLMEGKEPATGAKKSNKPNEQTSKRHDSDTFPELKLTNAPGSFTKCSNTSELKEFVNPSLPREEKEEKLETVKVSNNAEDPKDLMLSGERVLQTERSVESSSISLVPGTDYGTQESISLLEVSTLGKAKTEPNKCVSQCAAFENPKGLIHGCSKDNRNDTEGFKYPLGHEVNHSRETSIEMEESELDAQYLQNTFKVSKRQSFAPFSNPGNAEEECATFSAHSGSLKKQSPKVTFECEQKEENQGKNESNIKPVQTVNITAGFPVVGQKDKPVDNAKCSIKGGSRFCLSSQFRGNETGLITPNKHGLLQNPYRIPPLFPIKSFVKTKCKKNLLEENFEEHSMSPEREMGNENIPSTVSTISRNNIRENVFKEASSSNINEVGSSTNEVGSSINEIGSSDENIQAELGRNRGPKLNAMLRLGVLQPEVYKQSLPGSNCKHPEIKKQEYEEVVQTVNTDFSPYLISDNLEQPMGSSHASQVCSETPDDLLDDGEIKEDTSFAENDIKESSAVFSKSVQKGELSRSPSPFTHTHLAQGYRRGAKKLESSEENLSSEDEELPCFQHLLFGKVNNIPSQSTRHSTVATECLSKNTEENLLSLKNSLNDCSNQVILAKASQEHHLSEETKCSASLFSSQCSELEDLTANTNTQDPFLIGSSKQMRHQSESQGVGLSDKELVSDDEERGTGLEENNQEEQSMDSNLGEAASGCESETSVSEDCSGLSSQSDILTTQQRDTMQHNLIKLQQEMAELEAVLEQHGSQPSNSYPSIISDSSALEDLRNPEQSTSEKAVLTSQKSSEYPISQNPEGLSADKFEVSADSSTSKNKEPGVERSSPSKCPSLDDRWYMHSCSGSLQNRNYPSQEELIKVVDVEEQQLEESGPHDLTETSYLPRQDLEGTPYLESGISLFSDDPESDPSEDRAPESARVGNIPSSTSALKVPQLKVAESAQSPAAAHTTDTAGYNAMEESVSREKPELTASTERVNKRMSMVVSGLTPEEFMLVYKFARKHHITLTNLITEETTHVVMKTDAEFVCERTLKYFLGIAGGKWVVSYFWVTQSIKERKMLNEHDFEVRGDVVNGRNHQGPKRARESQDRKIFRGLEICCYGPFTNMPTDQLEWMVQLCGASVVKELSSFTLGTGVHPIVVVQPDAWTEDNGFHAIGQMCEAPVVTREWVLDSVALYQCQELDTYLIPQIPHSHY
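Rhodamine-labelled pBACH1 10-mer (100 nM) bound to BRCT domain (100 nM) at pH 7.3; compounds incubated 12 min room temperature, polarization read. Free peptide defines full inhibition; unlabelled decapeptide titrated as control.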
Pol III holo inh: inhibitors of bacterial DNA polymerase III holoenzyme | reconstituted DNA polymerase III holoenzyme replication, biochemical | Potency, µM (doses to about 57.1 µM) | hit rate 0.25% among 71,000
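Reconstituted *E. coli* holoenzyme (0.35 nM Pol III, 1 nM beta, 154 nM SSB, 2 nM primase) was preincubated with compound for 15 min at RT. Synthesis on 1.4 nM ssM13Gori ran 35 min, then was stopped with PicoGreen/EDTA and read as dsDNA fluorescence.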
BRCT PPI green: blocks human BRCA1 BRCT binding to phosphopeptide, green readout; P38398; BRCA1 BRCT-phosphopeptide binding, green fluorescence polarization; Potency, µM (highest dose often 76.9 µM), most hits filed as inhibitors; hit rate 0.05% among 75,000
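Compounds were incubated for 12 min at room temperature with a complex of 100 nM fluorescein-tagged pBACH1 decapeptide and 250 nM His-tagged BRCT protein. Buffer was phosphate pH 7.3 with EDTA, DTT and Tween 20. Disruption of binding lowers the polarization signal.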
Large screens that a line does not name were inactive. Unless noted, calls come from the whole dose curve; as a rule, active = well fitted curve in the direction sought with a large enough effect; inconclusive = small, poorly fitted or top-dose-only effect, or another doubt; inactive = no such curve, though single readings can be large; an effect the other way counts as inactive or inconclusive.

S=C(Nc1ccccn1)c1ccccn1	Hsp90 Hop PPI 10µM
CCCCOC(=O)CN1C(=O)c2ccc(C(=O)OCCCC)cc2C1=O	Hsp90 Hop PPI 25µM
O=c1c(-c2cccs2)nc2cnc(N3CCNCC3)nc2n1Cc1cccs1	Hsp90 Hop PPI inconclusive, Pol III holo inh 7.9µM
CCC(C)Nc1ccc(NC(C)CC)cc1 (configuration not stated)	Hsp90 Hop PPI inconclusive, YjeE inh 100µM
CCOC(=O)CSc1nc2ccccc2c(=O)n1C1CCCC1	none
O=S(=O)(NCCCCCCc1ccccc1)c1cccc2c(Cl)cccc12	Hsp90 Hop PPI 39.8µM
O=c1c(O)c(-c2ccc(O)c(O)c2)oc2c(OC[C@H]3O[C@@H](O)[C@@H](O)[C@H](O)[C@@H]3O)c(O)cc(O)c12	none (no result: BRCT PPI red, BRCT PPI green)
CCCCC#Cc1nc(N)c2ncn([C@@H]3O[C@@H](C(=O)NCC)[C@H](O)[C@@H]3O)c2n1	none
O=C(Oc1c(CN2CCOCC2)cc(Cl)c2cccnc12)c1ccc(F)cc1	Hsp90 Hop PPI 12.6µM
C=Cc1c(C)c2cc3nc(cc4[nH]c(cc5nc(cc1[nH]2)C(C)=C5CCC(=O)O)c(CCC(=O)OC)c4C)[C@@]1(C)C3=CC=C(C(=O)OC)[C@H]1C(=O)OC (tested in a mixture with another compound)	Hsp90 Hop PPI 0.251µM
CCC(Cl)CC(Cl)C(Cl)C(Cl)C(Cl)C(C)Cl (configuration not stated)	Hsp90 Hop PPI 32µM
COc1cc(C(=O)O[C@@H]2CC(C)=CC[C@@]3(C)CC[C@](O)(C(C)C)[C@H]23)ccc1O	none (no result: BRCT PPI red, BRCT PPI green)
COc1ccc(-n2c(=O)c(-c3cccs3)nc3cnc(N4CCOCC4)nc32)cc1	none
Cc1cc(C)c(/C=C2/C(=O)Nc3ccccc32)[nH]1	Hsp90 Hop PPI inconclusive, BRCT PPI green inconclusive
CN1CCN(C(c2cccnc2)c2ccc3cccnc3c2O)CC1 (configuration not stated)	Hsp90 Hop PPI 3.16µM
COCc1cc(=O)[nH]c(Nc2nc(C)c3ccc(C)cc3n2)n1	none
Brc1ccc(-c2nn3c(-c4ccncc4)nnc3s2)o1	none
NCCC[C@@H](CC(=O)N[C@@H]1CCCC[C@H]1C(=O)N[C@H](CC(=O)N[C@@H](CCC(=O)O)CC(=O)O)Cc1c[nH]c2ccccc12)NC(=O)C[C@H](Cc1ccccc1)NC(=O)[C@@H]1CNCC[C@H]1N	none (no result: BRCT PPI red, BRCT PPI green)
O=C1c2ccccc2C(=O)c2c(NC3CCCCC3)ccc(Nc3ccc(S(=O)(=O)O)cc3)c21	Hsp90 Hop PPI 3.98µM, YjeE inh 12.6µM
CC(=O)c1ccc(OC2C(O)COC2/C=C/c2ccc(Cl)cc2)cc1 (configuration not stated)	none (no result: Hsp90 Hop PPI, YjeE inh, Pol III holo inh)
COc1ccc2c(c1)[C@]1(C)CCC[C@](C)(CO)[C@@H]1CC2	none (no result: BRCT PPI red, BRCT PPI green)
CN1CCN(c2ncc3nc(-c4ccc(Cl)cc4)c(=O)n(Cc4cccs4)c3n2)CC1	none
COCc1cc(CN2CCCC2)c(O)c2ncccc12	Hsp90 Hop PPI 3.16µM
O=C1c2ccccc2-c2onc3ccc(NCCCn4ccnc4)c1c23	Hsp90 Hop PPI 25.1µM, YjeE inh 25.1µM, BRCT PPI red 0.631µM, BRCT PPI green 0.794µM
O=C1[C@H]2[C@H]3[C@H](O)[C@H](O)C/C(=N/OC[C@@H](O)COCc4ccco4)[C@@H]3CC[C@@H]2C(=O)N1Cc1ccccc1	none (no result: Hsp90 Hop PPI, YjeE inh, Pol III holo inh)
N#Cc1c(-c2ccco2)cc(-c2cccnc2)nc1N	Hsp90 Hop PPI inconclusive, BRCT PPI red inconclusive, Pol III holo inh 31.6µM, BRCT PPI green inconclusive
Cc1ccc2c(C)nc(Nc3nc(CSc4nnnn4-c4ccccc4)cc(=O)[nH]3)nc2c1	Pol III holo inh 12.6µM
CO/N=C(\C(=O)N[C@@H]1C(=O)N2C(C(=O)O)=C(CSc3nc(=O)c(O)nn3C)CS[C@@H]12)c1csc(N)n1	Pol III holo inh 40µM
O=C(Nc1nc(-c2ccc(Cl)s2)cs1)c1cccs1	none
Oc1c(C(Nc2nc3ccccc3s2)c2ccco2)ccc2cccnc12 (configuration not stated)	Hsp90 Hop PPI inconclusive
OC[C@@H]1O[C@@H](O)[C@H](N=Cc2ccc3c(c2)OCO3)[C@@H](O)[C@@H]1O	none
O=c1c(-c2cccs2)nc2cnc(N3CCOCC3)nc2n1-c1ccccc1	Hsp90 Hop PPI 3.2µM
